Test results published in PubChem BioAssay AID504339 (National Center for Advancing Translational Sciences (NCATS), 2011).
The campaign covered roughly 390,000 compounds. About 17,000 (4.4%) were called active. About 8% were inconclusive and are not listed. The full list was thinned out, with actives kept by preference. Values without a mark were called inactive. Calls come from the whole dose curve; as a rule, active = well fitted inhibition curve with a large enough effect; inconclusive = small, poorly fitted or top-dose-only effect; inactive = no such curve, though single readings can be large or run the other way.

Target: Lysine-specific demethylase 4A (Homo sapiens) (UniProt O75164)
Sequence (O75164 whole entry, looked up, the tested form may be a part): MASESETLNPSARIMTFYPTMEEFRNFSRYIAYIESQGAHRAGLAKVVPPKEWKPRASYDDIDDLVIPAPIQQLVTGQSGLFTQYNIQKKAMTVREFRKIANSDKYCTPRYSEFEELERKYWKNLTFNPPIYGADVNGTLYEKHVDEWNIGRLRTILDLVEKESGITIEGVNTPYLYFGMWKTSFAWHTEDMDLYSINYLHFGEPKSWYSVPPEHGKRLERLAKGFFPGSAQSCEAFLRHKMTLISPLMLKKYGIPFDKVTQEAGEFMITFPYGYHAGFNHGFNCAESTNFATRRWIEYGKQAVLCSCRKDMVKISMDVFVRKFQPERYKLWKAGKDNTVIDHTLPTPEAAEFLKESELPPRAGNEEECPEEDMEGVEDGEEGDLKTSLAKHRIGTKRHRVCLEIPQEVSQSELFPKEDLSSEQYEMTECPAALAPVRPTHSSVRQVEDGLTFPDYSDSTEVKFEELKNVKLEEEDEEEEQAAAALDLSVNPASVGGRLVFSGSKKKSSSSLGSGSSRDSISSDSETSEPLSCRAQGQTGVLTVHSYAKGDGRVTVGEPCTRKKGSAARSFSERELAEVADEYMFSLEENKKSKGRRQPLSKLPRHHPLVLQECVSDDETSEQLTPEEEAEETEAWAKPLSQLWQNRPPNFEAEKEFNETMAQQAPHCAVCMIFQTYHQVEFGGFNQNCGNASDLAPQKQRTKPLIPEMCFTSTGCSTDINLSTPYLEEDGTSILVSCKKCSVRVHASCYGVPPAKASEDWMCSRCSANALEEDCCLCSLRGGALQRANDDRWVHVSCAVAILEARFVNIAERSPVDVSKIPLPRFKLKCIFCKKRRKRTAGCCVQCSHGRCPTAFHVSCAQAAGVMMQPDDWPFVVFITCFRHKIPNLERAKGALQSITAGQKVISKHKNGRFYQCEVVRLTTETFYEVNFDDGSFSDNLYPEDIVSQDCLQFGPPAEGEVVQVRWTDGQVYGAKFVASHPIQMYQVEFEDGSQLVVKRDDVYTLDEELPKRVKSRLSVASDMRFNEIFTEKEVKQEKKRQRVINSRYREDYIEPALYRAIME
Experiment: qHTS Assay for Inhibitors of JMJD2A-Tudor Domain; note: nearly all actives have a fitted effect of over 50% in size
Details: AlphaScreen JMJD2A-Tudor / H3K4me3 peptide binding; series mostly up to 114 µM; activity change, negative = inhibition: at the top concentration
% is set by controls: 0 for no effect and ±100 for the full control effect; potency is the fitted concentration of half-maximal effect.

Point of comparison: `CCOC(=O)c1cc(-c2ccc(OC)c(S(=O)(=O)Nc3ccc(OC)cc3OC)c2)on1`, “activity change, negative = inhibition” value -13%. Against it:
- O=C(CN1C(=O)COc2ccc(S(=O)(=O)N3CCOCC3)cc21)N1CCN(c2cccc(Cl)c2)CC1 — lower, -21.2%
- CCOc1ccccc1/C=N/NC(=O)CNC(=O)COc1ccccc1 — lower, -34.1%
- Brc1ccccc1/C=N/Nc1nc2ccccc2o1 — lower, -17.8%
- COc1ccc(NC(=O)c2sc3nc[nH]c(=O)c3c2C)cc1 — lower, -27.1%
- CC(=O)N1c2ccccc2N(Cc2ccc([N+](=O)[O-])cc2)C(=O)C1(C)C — lower, -30.2%
- Cc1[nH]n(-c2ccc([N+](=O)[O-])cc2)c(=O)c1C=NCCN1CCN(C(=O)c2ccccc2F)CC1 — higher, -10.6%
- Cc1nc2c(c(C)nn2-c2ccccc2)c(C)c1CCC(=O)NCCc1ccc(Cl)cc1 — higher, -8.72%
- Cc1ccc(C)c(Cn2c(CCCNC(=O)C3CCCCC3)nc3ccccc32)c1 — higher, -1.01%
- COc1ccccc1Cc1nc2ccccc2nc1SCC(=O)N1CCCc2ccccc21 — higher, -10.7%
- CC(C)c1ccc(Cn2c(COc3ccccc3)nc3ccccc32)cc1 — higher, 38.1%
- O=C(CSc1nnc(COc2ccc(Cl)cc2)n1Cc1ccco1)N1CCNC1=O — lower, -15.4%
- O=C(CSc1nc2c(c(=O)[nH]1)CN(Cc1ccc(F)cc1)CC2)Nc1ccccc1Cl — higher, -12.3%
- COc1cc2nc(SCc3ccc(F)cc3)n3nc(CCn4c(C)nc5ccccc54)nc3c2cc1OC — lower, -21.7%
- Cc1ccc2nc3c(cc(C(=O)NC4CCCCC4)c(=N)n3C(C)C)c(=O)n2c1 — higher, -7.61%
- CCC1=Nc2cc(C(=O)NCC(C)c3ccccc3)ccc2Sc2ccc(C)cc21 (centres undefined) — higher, -12.7%
- Cc1cccc(N2CCN(C(=O)c3cccc(S(=O)(=O)N4CCc5ccccc5C4)c3)CC2C)c1 (centres undefined) — lower, -19.5%
- Cc1cccc(N2CCN(C(=O)c3ccccc3NC(=O)C3CCCCC3C(=O)O)CC2)c1 (centres undefined) — higher, -8.22%
- O=S(=O)(c1ccc2c(c1)OCCCO2)N1CCN(S(=O)(=O)c2c(F)cccc2F)CC1 — lower, -14.4%
- CCCCCn1c(=O)[nH]c2cc(C(=O)Nc3ccc(F)cc3)ccc2c1=O — higher, -2.39%
- COc1ccccc1CNC(=O)CCn1c(=O)c2ccccc2n(CC(=O)Nc2ccc(Br)cc2F)c1=O — higher, -1.02%
- Cc1ccc2c(c1)-c1c(cnn1CC(=O)Nc1ccccc1C#N)CO2 — higher, -9.82%
- Cn1cc(S(=O)(=O)N2CCCCCC2)cc1C(=O)N1CCN(c2ccc(F)cc2)CC1 — lower, -32.9%
- O=S(=O)(NC1CCCCC1)c1ccc(F)c2ccccc12 — higher, 3.31%
- O=S(=O)(NC1CC1)c1ccc(Cl)cc1 — higher, -7.53%
- Cc1ccc(-c2nnc3c4ccccc4c(C)nn23)cc1NC(=O)c1cccc(Br)c1 — higher, -3.78%
- Cc1ccccc1C(=O)Nc1nnc(S(=O)(=O)N(C)c2ccc(Cl)cc2)s1 — higher, 2.96%
- N#Cc1nc(Nc2cccc(Cl)c2)nc(NC2CCCC2)n1 — higher, -11.6%
- COc1ccc(NC(=O)C(c2ccccc2)N2Cc3ccccc3C2=O)cc1 (centres undefined) — lower, -26%
- COc1ccc(-c2onc(C)c2C)cc1S(=O)(=O)NCc1cccs1 — higher, -8.44%
- COC(=O)c1cnc(Nc2cc(C)ccc2OC)c2ccccc12 — higher, 61.9%
- COc1ccccc1Nc1ncnc2c1oc1ccccc12 — higher, 17.7%
- O=C(OCC#CCSc1nnc(-c2ccco2)o1)c1ccc(F)cc1 — higher, 23.8%
- COC(=O)c1ccc(OC)c(Cn2c(=O)n(Cc3ccccc3)c(=O)c3c2c2cc(OC)ccc2n3C)c1 — higher, -11.3%
- COc1cc(OC)cc(C(=O)Nc2cc3nn(-c4ccccc4)nc3cc2Cl)c1 — higher, -5.6%
- CCCNC(=O)CCC(=O)N1Cc2ccccc2Oc2ncccc21 — lower, -21%
- Cc1ccc(-c2noc(-c3nnn(-c4cccc(C(F)(F)F)c4)c3N)n2)cc1 — lower, -19%
- Cc1cccc(NC(=O)COc2ccc(Br)cc2C)n1 — higher, -4.13%
- Cc1ccc(OCCOCCOc2ccc(Br)cc2/C=N\NC(=O)c2ccncc2)cc1 — lower, -16.9%
- COc1ccc(C2C(=O)N(C3CCCCC3)CC(=O)N2Cc2ccccc2Cl)cc1OC (centres undefined) — lower, -23.9%
- COc1cccc(NC(=O)Nc2ccc3c(c2)N(C)C(=O)c2ccccc2S3)c1 — lower, -24.2%
- CCc1cccc(NC(=O)c2cc(-c3ccccc3)n[nH]2)c1 — higher, -2.76%
- CCOc1ccc(CNC(=O)C2CCN(c3nnc(-n4cccc4CNc4ccc(C)cc4)s3)CC2)cc1OC — higher, 0.364%
- O=C(Nc1nnc(S(=O)(=O)N2CCCCCC2)s1)c1cccc(Br)c1 — lower, -17.2%
- CCC(=O)Nc1nnc(S(=O)(=O)N2CCCc3ccccc32)s1 — lower, -17.7%
- Cc1ccc2nc(NC(=O)c3nc(SCc4ccccc4F)ncc3Cl)sc2c1 — higher, -12.3%
- COc1ccc(S(=O)(=O)c2c(Nc3cccc(Cl)c3)sc(C(=O)c3ccccc3)c2N)cc1 — lower, -24.2%
- COc1ccc(C)cc1N(CC(=O)N1CCC(C)CC1)S(=O)(=O)c1ccc(C)cc1 — lower, -29.4%
- CCOc1cc(CO)ccc1OCC(=O)N1CCCCC1 — lower, -14%
- CCOC(=O)C1CCN(CCC(=O)Nc2cccc(C)c2)CC1 — higher, 4.35%
- COc1ccc(COCC(O)CN2CCC(C(N)=O)CC2)cc1 (centres undefined) — higher, 1.99%
- COc1ccc(CCN2C(=O)CC(N3CCC(C(N)=O)CC3)C2=O)cc1OC (centres undefined) — higher, -2.49%
- Cc1c(Br)c([N+](=O)[O-])nn1CC(=O)N1CCN(Cc2ccccc2)CC1 — higher, -4.12%
- CCOC(=O)C1CCN(Cc2nnc(-c3cccc(Br)c3)o2)CC1 — higher, 1.67%
- CC(C)CC(=O)N1CCC(O)(CS(=O)(=O)Cc2ccccc2)CC1 — higher, -11.5%
- COc1ccc(CN2CCN(C(=O)CCC(=O)Nc3nnc(C(C)C)s3)CC2)cc1F — higher, -11.5%
- COc1ccc(Cn2ccc3nc(C)c(C(=O)Nc4ccc(C)c(F)c4)cc3c2=O)cc1 — higher, -8.67%
- COc1cccc(NC(=O)CSc2cc(=O)n(C)c3ccc(Cl)cc23)c1 — higher, -9.09%
- CCCNC(=O)c1ccc2c(c1)ncn2-c1ccc(C)cc1C — lower, -20.8%
- COc1ccc(-c2cc(NCc3ccc(F)cc3)n3cnnc3n2)cc1 — lower, -35.8%
- Cc1cc2oc(C(=O)N(Cc3ccc(Cl)cc3)Cc3ccco3)c(C)c2cc1Cl — higher, -4.86%
- CC(C)(C)c1ccc(C(=O)NCC(c2ccc(Cl)cc2)N2CCOCC2)cc1 (centres undefined) — lower, -21.9%
- Cc1nc2nc(SCC(=O)NC3CCC(C)CC3)nn2c(C)c1Cc1ccccc1Cl (centres undefined) — lower, -31.5%
- Cc1ccc(NC(=O)c2oc3ccc(S(=O)(=O)N4CCCCC4)cc3c2C)cc1Cl — lower, -13.8%
- Cn1nnnc1SCC(=O)N1CCN(Cc2ccccc2)CC1 — higher, -0.746%
- O=C(c1cccc(Cl)c1)N1CCN(Cc2ccccc2)CC1 — higher, -11%
- CCOC(=O)N1CCC(NC(=O)c2cnn(-c3cccc(C)c3)c2C2CCN(C(=O)OC(C)(C)C)CC2)CC1 — higher, -8.41%
- O=C(Nc1ncccc1O)c1ccc(C(=O)c2ccccc2)cc1 — lower, -15.8%
- CC1CCC(NC(=O)CNC(=O)c2ccc3ccccc3c2)CC1 (centres undefined) — higher, -9.59%
- CCCN(CCC)C(=O)C1CCCN(c2ncnc3c2nc2n3CCCCC2)C1 (centres undefined) — higher, -0.641%
- COc1cccc(NC(=O)c2csnn2)c1 — lower, -14.9%
- Cc1nn(C)c(C(=O)NNC(=S)NC2CCCCC2)c1Cl — higher, 1.49%
- COc1ccc(S(=O)(=O)c2cn(C)c3cc(N4CCCCC4)c(F)cc3c2=O)cc1 — lower, -13.2%
- COc1ccc(S(=O)(=O)Nc2ccccc2C(=O)N2CCCC2)cc1C — higher, -9.89%
- COC(=O)c1ccccc1NS(=O)(=O)c1ccc2[nH]c(=O)[nH]c2c1 — higher, -11.8%
- COc1ccc(S(=O)(=O)Nc2ccc3cn[nH]c3c2)cc1[N+](=O)[O-] — lower, -31.1%
- CCOc1ncccc1C(=O)NNC(=O)c1cccc(S(=O)(=O)Nc2ccccc2OC)c1 — higher, -5.52%
- CCOC(=O)C1CCN(C(=O)CSc2c3c(nc4ccc(Cl)cc24)CCCC3)CC1 — higher, -6.67%

For `CCOc1ccccc1/C=N/Nc1nc2ccccc2o1`, the Potency was 17.8 µM (active).
In the case of `O=c1[nH]n(-c2ccc([N+](=O)[O-])cc2)c(=O)c2ccccc12`, the Potency is reported as 39.8 µM (active).
`Cn1c2ccccc2c(=O)c2c(=O)n(Cc3ccco3)c(COc3ccccc3)nc21` was tested, and the Potency was 44.7 µM (active).
`Cc1cccc(N2CCN(c3ccc(C(=O)O)cc3NC(=O)c3ccccc3F)CC2C)c1` (centres undefined) was tested, and the Potency was 56.2 µM (active).
With `O=S(=O)(NC1CC1)c1ccc2c3c(cccc13)CC2` the Potency was 17.8 µM (active).
In the case of `COc1ccc2c(c1)c(=Cc1ccc(N(C)C)cc1)c1cc(-c3ccccc3)[n+](C)n12`, the Potency is reported as 22.4 µM (active).
`COc1ccc(C)cc1Nc1nc(C)nc2c1oc1ccccc12` was tested, and the Potency was 17.8 µM (active).
With `O=C1Nc2ccc(Br)cc2/C1=N/N=C/C1=C(N2CCOCC2)C(=C\c2ccccc2)/CC1` the Potency was 5.01 µM (active).
With `CCC(C)NCCOCCOc1ccc(Br)cc1C` (centres undefined) the Potency was 28.2 µM (active).
For `CCc1ccc2c(c1)C1(NN=C(c3ccccc3)S1)C(=O)N2` (centres undefined), the Potency was 56.2 µM (active).
With `O=C(Nc1nnc(S(=O)(=O)N2CCCc3ccccc32)s1)c1cccc(F)c1` the Potency was 50.1 µM (active).
`CCOc1cc(CN2CCN(C(=O)CC(C)C)CC2)ccc1OC` was tested, and the Potency was 3.16 µM (active).
`COc1cc(CN2CCC(C(N)=O)CC2)ccc1OCc1ccccc1` was tested, and the Potency was 50.1 µM (active).
`CCOC(=O)C1CCN(Cc2ccc(-c3ccccc3)cc2)CC1` was tested, and the Potency was 17.8 µM (active).
With `CC(C)CC(=O)N1CCN(Cc2ccccc2Br)CC1` the Potency was 17.8 µM (active).
In the case of `CC(C)CC(=O)N1CCN(Cc2cccc(Cl)c2)CC1`, the Potency is reported as 44.7 µM (active).
In the case of `O=C(CNC(=O)c1ccc2ccccc2c1)Nc1ncccc1O`, the Potency is reported as 79.4 µM (active).
In the case of `COc1cccc(NC(=S)NC(=O)c2c(Cl)c(C)nn2C)c1`, the Potency is reported as 89.1 µM (active).
In the case of `COc1cccc(/C=N/Nc2ccc(S(=O)(=O)Nc3ccccc3C(=O)O)cc2[N+](=O)[O-])c1O`, the Potency is reported as 44.7 µM (active).
With `COc1ccc(Br)cc1/C=N/Nc1ccc(S(=O)(=O)Nc2ccccc2C(=O)O)cc1[N+](=O)[O-]` the Potency was 17.8 µM (active).

Work on `COc1ccc(/C=N/N=C2/C(=O)Nc3ccccc32)cc1O` yielded an activity change, negative = inhibition of -12.8% [at 11.4 µM].
